{"source": "PubChem BioAssay AID1745857", "about": "(National Center for Advancing Translational Sciences (NCATS), 2022)", "note": "Screen size: about 120,000 compounds; about 370 (0.31%) were called active. Another 4% or so got no clear call; they are omitted. The entries come from a sample that favours actives as a whole. Entries that show only a call come without a potency. A number with no mark means an inactive call. Calls come from the whole dose curve. Potency is the fitted concentration of half-maximal effect.", "data": [{"test": "Primary qHTS Assay for Foot and Mouth Disease Virus Antivirals against NCGC Sytravon and CBC Compound Libraries: Renilla Luciferase Signal; note: nearly all actives have a fitted effect of over 55% in size", "details": "FMDV replicon cells; series mostly up to 57.5 µM", "values": [{"molecule": "COc1ccc(CSc2nnc(C3CC3)n2C2CC2)cc1F", "Potency": "inactive"}, {"molecule": "O=C(CSc1ccc2c(c1)OCCCO2)NC(c1ccccc1)c1cccs1", "note": "(configuration not stated)", "Potency": "inactive"}, {"molecule": "CN(C)S(=O)(=O)c1cccc(C(=O)Nc2cccc(Oc3ccccc3)c2)c1", "Potency": "inactive"}, {"molecule": "COc1ccc(NC(=O)c2cccc(-n3cccc3)c2)c(OC)c1", "Potency": "inactive"}, {"molecule": "COc1ccc(Cl)cc1NC(=O)COC(=O)c1nn(C)c(=O)c2ccccc12", "Potency": "inactive"}, {"molecule": "CN(C)C(CNC(=O)Cc1n[nH]c(=O)c2ccccc12)Cc1ccccc1", "note": "(configuration not stated)", "Potency": "inactive"}, {"molecule": "CC(/C=N/NC(=O)c1ccc(C)cc1)=C\\c1ccccc1", "Potency": "inactive"}, {"molecule": "Oc1c(Cl)cc(Cl)c(Cl)c1Cc1c(O)c(Cl)cc(Cl)c1Cl", "Potency": "10 µM (active)"}, {"molecule": "COc1ccc2cc(CNC(=O)c3nccnc3N)ccc2c1", "Potency": "22.4 µM (active)"}, {"molecule": "COc1ccc(-n2nnc(-c3nsc(NC(=O)c4ccc(C)c(C)c4)n3)c2C)cc1Cl", "Potency": "inactive"}, {"molecule": "COC(=O)C(N)Cc1ccc2ccccc2c1", "note": "(configuration not stated)", "activity change, negative = inhibition": "-8.69% [at 1.06 µM]"}, {"molecule": "COCCNC(=O)COc1cc(O)c2c(=O)cc(-c3ccccc3)oc2c1", "Potency": "inactive"}, {"molecule": "CCOC(=O)CN1C(C(=O)c2ccccc2)=C(OC(=O)CC)c2ccccc2S1(=O)=O", "Potency": "inactive"}, {"molecule": "Cn1c(=O)c2nc(SCC(=O)NCc3ccc(Cl)cc3)n(C)c2n(C)c1=O", "Potency": "inactive"}, {"molecule": "Cc1ccc(-c2csc3c2NC(=O)CC3c2ccc(C)cc2)cc1", "note": "(configuration not stated)", "Potency": "inactive"}, {"molecule": "Cc1c(C)[n+](=O)c2cc(F)c(F)cc2n1[O-]", "Potency": "inactive"}, {"molecule": "CCC(Nc1ccc2oc(C)nc2c1)C(=O)Nc1ccc(F)cc1", "note": "(configuration not stated)", "Potency": "inactive"}, {"molecule": "O=C(COc1ncnc2ccccc12)Nc1ccccc1Cl", "Potency": "inactive"}, {"molecule": "CC(C)Cn1c(=O)c2ccccc2n2c(SCC(=O)Nc3ccc(F)cc3F)nnc12", "Potency": "inactive"}, {"molecule": "CN1CC[C@H](c2c(O)cc(O)c3c(=O)cc(-c4ccccc4Cl)oc23)[C@H](O)C1", "Potency": "1 µM (active)"}, {"molecule": "Cc1cnc(NC(=O)CNC(=O)c2ccoc2)s1", "Potency": "inactive"}, {"molecule": "COC(=O)CNC(=O)c1cc2occc2n1Cc1ccccc1", "Potency": "inactive"}, {"molecule": "CC1CC1C(=O)Nc1ccc2c(c1)CCC2", "note": "(configuration not stated)", "Potency": "inactive"}, {"molecule": "COCCn1c(SCc2cc(C)ccc2OC)nnc1-c1ccccc1", "Potency": "inactive"}, {"molecule": "CN(C(N)=NC(=O)/C=C/c1ccccc1)C(C#Cc1ccccc1)Cc1ccccc1", "note": "(configuration not stated)", "Potency": "inactive"}, {"molecule": "O=C(CNS(=O)(=O)c1cccs1)N1CCN(c2ccccc2Cl)CC1", "Potency": "inactive"}, {"molecule": "CCCCCCCCc1ccc(-c2ccc(CC)cc2)nc1", "activity change, negative = inhibition": "-6.84% [at 1.06 µM]"}, {"molecule": "CCOC(=O)c1ccc(Oc2coc3cc(OC)ccc3c2=O)cc1", "Potency": "inactive"}, {"molecule": "CCCCn1c(=O)[nH]c(=O)c2c1nc(CSc1n[nH]c(C)n1)n2CC", "Potency": "inactive"}, {"molecule": "Cc1cnc(NC(=O)c2nc(C)n(-c3ccc(F)cc3)n2)s1", "Potency": "inactive"}, {"molecule": "COCCCn1c(C)cc(C(=O)CSc2ncnc3ccccc23)c1C", "Potency": "1.41 µM (active)"}, {"molecule": "COc1cc(C(=O)Oc2c(C)cccc2C)cc(Cl)c1OC(C)C", "activity change, negative = inhibition": "-5.15% [at 1.06 µM]"}, {"molecule": "Cc1ccc(C)c(NC(NC(=O)c2cccc(Cl)c2)C(Cl)(Cl)Cl)c1", "note": "(configuration not stated)", "Potency": "inactive"}, {"molecule": "Cc1cc(C)cc(Nc2nc(NCc3ccco3)nc3c2cnn3-c2ccccc2)c1", "Potency": "inactive"}, {"molecule": "COC(=O)c1ccc(Cl)cc1NC(=O)Cn1c(=O)n(Cc2ccc(F)cc2)c(=O)c2ccccc21", "Potency": "inactive"}, {"molecule": "Fc1cc(CSc2nncn2C2CC2)c2ncccc2c1", "Potency": "inactive"}, {"molecule": "O=C(NCCc1ccc(F)cc1)c1[nH]c2ccccc2c1Cl", "Potency": "inactive"}]}]}
